40 compounds from PubChem BioAssay (Tox21) can be followed below.

Inconclusive results are not listed. Entries that show only a call come without a potency. Values without a mark were called inactive. Calls of active or inactive are those of the source. Calls follow the shape of the dose curve; as a rule, active = well fitted cell-killing curve with a large enough effect in the repeat runs; inconclusive = weak or mixed curves, or effect the other way; inactive = flat fitted curve, though single readings scatter.
Potency is read from the fitted curve at half-maximal effect.

The nature of this test: Caspase-3/7 induction in HepG2 cells by small molecules, qHTS cell viability counter screen (AID 1346981). Also: nearly all actives have a fitted effect of over 30% in size. The note with it: CellTiter-Fluor fluorescence, 17 h; series mostly up to 92.4 µM. The text has this:
U.S. Tox21 Program National Center for Advancing Translational Sciences [NCATS] NIH Chemical Genomics Center [NCGC] U.S. Environmental Protection Agency [EPA] National Institutes of Environmental Health Sciences [NIEHS] National Toxicology Program [NTP] U.S. Food and Drug Administration [FDA] Tox21 Assay Overview: Apoptosis is a process of programmed cell death and plays a central role in the development of multicellular organisms. It is a highly regulated process and induces cell death by activating caspases, which are the members of cysteine aspartic acid-specific protease (caspase) family. Caspases involved in apoptosis are classified by their mechanism of action as initiator caspases (caspase-2, -8, -9 and -10) and executioner caspases (caspase-3, -6, and -7). Inhibition of apoptosis results in number of cancers, autoimmune diseases, inflammatory diseases and viral infection. To identify small molecule compounds that induce apoptosis, a homogeneous, luminescent Caspase-Glo 3/7 assay was used. Wild type HepG2 cells were used to screen Tox21 libraries for identifying caspase-3/7 activity inducers. Also cytotoxicity of the compounds was tested in parallel by measuring the cell viability using CellTiter-Fluor assay system in the same wells.
Tox21 Assay Protocol Summary: HepG2 cells were dispensed at 2,000 per well in 5uL of culture medium into white solid bottom 1536-well plates (Corning Life Sciences, Corning, NY) using a Multidrop Combi (Thermo Scientific, Waltham, MA) dispenser. The assay plates were incubated at 37 C and 5% CO2 for 5hr, and then 23nL of compounds dissolved in DMSO and positive control were transferred using a Pintool station ([…], San Diego, CA). The assay plates were incubated at 37C and 5% CO2 for 17hr. For cytotoxicity read, after 16hr incubation at 37C, 1uL CellTiter-Fluor reagent (Promega Corporation, Madison, WI) was added to each well of the assay plates using Flying Reagent Dispenser (FRD, Aurora Discovery, San Diego, CA). After 1hr incubation at 37C and 5% CO2, the fluorescence signal was quantified using a ViewLux plate reader (PerkinElmer, Shelton, CT).
(In general: In qHTS, concentration-response curves come from the screen itself.)
In the case of `CN=C(N)NC(=O)Nc1c(C)cccc1C`, the Potency entry was “inactive”.

As to `CC(C)(C)NCC(O)COc1cccc2c1C[C@H](O)[C@H](O)C2` (stereo not given in full), the Potency entry was “inactive”.

For the compound `O=C(NC(Cc1cc(=O)[nH]c2ccccc12)C(=O)O)c1ccc(Cl)cc1` (stereo not given), the Potency result was “inactive”.

As for `CC[C@H]1OC(=O)[C@H](C)[C@@H](O[C@H]2C[C@@](C)(OC)[C@@H](O)[C@H](C)O2)[C@H](C)[C@@H](O[C@@H]2O[C@H](C)C[C@H](N(C)C)[C@H]2O)[C@](C)(O)C[C@@H](C)/C(=N\OCOCCOC)[C@H](C)[C@@H](O)[C@]1(C)O`, the Potency is 25.5 µM (active).

Regarding `CCCOC(=O)c1c(Cl)c(Cl)c(Cl)c(Cl)c1C(=O)OCCC`, the Potency entry was “inactive”.

As to `O=P(O)(O)Oc1ccccc1`, the Potency result is “inactive”.

`CC(=O)OCCC1CCCCC1`: the Potency entry was “inactive”.

For `C[C@@H]1C[C@H]2[C@@H]3CCC4=CC(=O)C=C[C@]4(C)[C@@]3(F)[C@@H](O)C[C@]2(C)[C@@]1(O)C(=O)COP(=O)(O)O`, the Potency entry was “inactive”.

Regarding `COc1cc(OC)c2ccc(=O)oc2c1`, the Potency entry is “inactive”.

Turning to `CC(C)OC(=O)c1ccccc1C(=O)OC(C)C`, the Potency result is “inactive”.

Regarding `CC1CCC(C(C)CS)CC1S` (stereo not given), the Potency entry was “inactive”.

For `C=Cc1ccc(OC(C)=O)cc1`, the Potency entry is “inactive”.

For the compound `Cc1cc(CCCOc2c(C)cc(-c3noc(C(F)(F)F)n3)cc2C)on1`, the Potency result was “inactive”.

Regarding `CC1CCCO1` (stereo not given), the Potency result was “inactive”.

In the case of `O=C(O)CO`, the Potency result is “inactive”.

Take `Cc1cccc(C)c1NC(=O)c1cc(S(N)(=O)=O)c(Cl)cc1O`: the Potency result is “inactive”.

For `Cc1ccc2c(c1)CCCN2`, the Potency entry was “inactive”.

Turning to `CCOc1ncc(F)c(=O)[nH]1`, the Potency result is “inactive”.

For `CNCc1ccc(NC(=O)c2c[nH]c3c2C(=O)CCC3)cc1`, the Potency entry is “inactive”.

Consider `O=C(O)CCC(=O)c1ccc(-c2ccccc2)cc1`, for which the Potency result was “inactive”.

For `Nc1cccc2c(N)cccc12`, the Potency is 61.1 µM (active).

Turning to `CC(=O)N[C@@H](Cc1ccc(O)cc1)C(=O)O`, the Potency entry is “inactive”.

In the case of `O=C(O)CCCc1c[nH]c2ccccc12`, the Potency result was “inactive”.

`O=C(NS(=O)(=O)/C=C/c1ccccc1)c1ccc(F)cc1Cl`: the Potency result was “inactive”.

Turning to `Cc1ccc(S(=O)(=O)NC(=O)NC2CCCCC2)cc1`, the Potency result was “inactive”.

For `O=C(O)c1cc(Cl)cc(Cl)c1O`, the Potency entry is “inactive”.

For the compound `Cc1ccc(N(CCO)CCO)cc1`, the Potency result was “inactive”.

Take `CCCCCCOC(=O)CCCCC`: the Potency result was “inactive”.

On to `CC(C(=O)O)c1ccc(C(=O)c2cccs2)cc1` (stereo not given), for which the Potency entry was “inactive”.

As for `CC1=C2[C@@H]([C@H](C)CC[C@H]2/C=C(\C)C(=O)O)[C@H](O)C1`, the Potency result was “inactive”.

`CCC(CO)(CO)[N+](=O)[O-]`: the Potency entry was “inactive”.

For `COc1ccc(-c2cc(C(F)F)nn2-c2ccc(S(N)(=O)=O)cc2)cc1F`, the Potency result is “inactive”.

`CCN(CC)CCNC(=O)c1cc(Cl)c(N)cc1OC`: the Potency result is “inactive”.

On to `CS(=O)(=O)c1ccc([C@@H](C[C@H]2CCC(=O)C2)C(=O)Nc2cnccn2)cc1Cl`, for which the Potency entry is “inactive”.

For the compound `CCCCCCCCCCCCCCN(C)C`, the activity change, negative = cytotoxicity was -7.71% [at 19 µM].

`O=C1CC[C@@H](C(=O)O)N1`: the Potency entry was “inactive”.

For `Cc1ccc(NC(=O)N(C)C)cc1NC(=O)N(C)C`, the Potency entry is “inactive”.

With `CC(=O)NCCO`, the Potency entry was “inactive”.

For the compound `CCCCCCCCCCCCCOC(=O)CCSCCC(=O)OCCCCCCCCCCCCC`, the activity change, negative = cytotoxicity was 6.29% [at 19 µM].

As for `CC(=O)Oc1cccc(O)c1`, the Potency entry is “inactive”.
